Screening data as filed in PubChem.
Sampled rows, rich in hits. Any-hit rate of the full collection: about 6.7%.
C diff growth: C. difficile growth inhibition | 86,000 tested, 0.25% active | Clostridium difficile clinical isolate growth, OD600, 24 h; stronger effect = lower value | AID 1259249 | growth activity, negative = inhibition, % at 16 µg/mL (by protocol);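 active means mean growth activity at or below -80% and every replicate also at or below -80%; inconclusive means mean at or below -80% but some replicate above -80%; inactive means mean growth activity above -80%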
T cruzi growth: inhibitors of T. cruzi proliferation | T. cruzi beta-gal in NIH3T3, GalScreen luminescence, 90 h | inhibition, % at 8.34 µM | 77,000 tested, 5.9% active | AID 624255;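 active means mean inhibition above about 93%, with at least 55% of replicates each passing it, limit read from the data, passing the limit was not always enough; inconclusive means only one of those two conditions holds; inactive means neither condition holds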
Pf Dd2 inh: blocks growth of Plasmodium falciparum Dd2 parasites | P. falciparum Dd2 growth, SYBR Green, 72 h; stronger effect = lower value | activity change, % at 10 µM | 94,000 tested, 2.3% active | AID 1159554; in the data active means activity change below about -80%; inconclusive means no clear call, values can overlap the other calls
A number is an active result; 0 = inactive; ? = inconclusive; - = no result given.

SMILES | C diff growth | T cruzi growth | Pf Dd2 inh
O=S(=O)(c1ccccc1F)N1CC[C@H]2[C@H](CO)Nc3ccc(-c4ccccc4)cc3[C@H]21 | 0 | 0 | 0
CCCC#Cc1ccc([C@H]2[C@@H](C#N)N(C(=O)C3CCOCC3)[C@H]2CO)cc1 | 0 | 0 | 0
C[C@@H]1CCCCO[C@H](CN(C)C(=O)Nc2ccc(C(F)(F)F)cc2)[C@H](C)CN([C@H](C)CO)C(=O)c2cc(NS(=O)(=O)c3ccccc3)ccc2O1 | 0 | 0 | -86
Cc1noc(C)c1S(=O)(=O)N(C)C[C@H]1OCCCC[C@H](C)Oc2ccc(NC(=O)Nc3ccc(C(F)(F)F)cc3)cc2C(=O)N([C@H](C)CO)C[C@@H]1C | 0 | 102.1 | 0
CCCC(=O)N1CCC2(CC1)CN(Cc1ccncc1)[C@@H](CO)c1[nH]c3cc(OC)ccc3c12 | 0 | - | -91
COc1cccc(NC(=O)N(C)C[C@H]2OCc3ccccc3-c3c(n(C)c4ccccc34)C(=O)N([C@@H](C)CO)C[C@@H]2C)c1 | 0 | 0 | -85
CO[C@@H]1CN(C)C(=O)c2cc(NC(=O)C3CCCCC3)ccc2OC[C@@H](C)N(Cc2nccs2)C[C@H]1C | 0 | 0 | 0
OC[C@@H]1[C@@H](c2ccc(-c3ccccc3F)cc2)[C@@H]2CN(Cc3ccncc3)CCCCN12 | 0 | 0 | 0
COc1ccc2c3c(n(C)c2c1)[C@H](CO)N(C(=O)c1cccnc1)CC31CN(C(=O)c2cccnc2)C1 | 0 | - | 0
Cc1ccc(S(=O)(=O)N(C)C[C@H]2Oc3cc(C4=CCCC4)ccc3S(=O)(=O)N([C@H](C)CO)C[C@@H]2C)cc1 | 0 | - | 0
CO[C@H]1CN(C)C(=O)c2cc(NC(=O)C3CC3)ccc2OC[C@H](C)N(C(=O)CN(C)C)C[C@@H]1C | 0 | 0 | 0
Cc1ccc(S(=O)(=O)N(C)C[C@@H]2OCCCC[C@@H](C)Oc3ccc(NC(=O)Cc4ccccc4)cc3C(=O)N([C@H](C)CO)C[C@@H]2C)cc1 | - | 0 | -81
Cc1ccc(S(=O)(=O)Nc2ccc3c(c2)C(=O)N([C@H](C)CO)C[C@H](C)[C@H](CN(C)S(=O)(=O)c2cccs2)OCCCC[C@@H](C)O3)cc1 | 0 | - | -
OC[C@H]1[C@H](c2ccc(C#CC3(O)CCCC3)cc2)[C@H]2CN(Cc3ccccc3F)CCCCN21 | 0 | 0 | 0
COCC(=O)N1CCC2(CC1)CN(Cc1ccccc1Cl)[C@H](CO)c1[nH]c3cc(OC)ccc3c12 | 0 | - | -83
C[C@H](CO)N1C[C@H](C)[C@H](CN(C)S(=O)(=O)c2ccc(C#N)cc2)Oc2ncc(-c3cccc(C(F)(F)F)c3)cc2C1=O | 0 | 0 | 0
C[C@H](CO)N1C[C@H](C)[C@H](CN(C)S(=O)(=O)c2ccc(C#N)cc2)Oc2ncc(C#Cc3cccc(F)c3)cc2C1=O | 0 | 0 | 0
CCCC#Cc1ccc2c(c1)O[C@@H](CN(C)S(C)(=O)=O)[C@H](C)CN([C@H](C)CO)S2(=O)=O | 0 | 0 | 0
Cc1ccc(S(=O)(=O)N(C)C[C@@H]2OCCCC[C@H](C)Oc3ccc(NC(=O)Nc4ccc(F)cc4)cc3C(=O)N([C@H](C)CO)C[C@H]2C)cc1 | - | - | -82
C[C@@H]1CCCCO[C@@H](CN(C)C(=O)Nc2cccc3ccccc23)[C@@H](C)CN([C@H](C)CO)C(=O)c2cc(NC(=O)Nc3ccc(F)cc3)ccc2O1 | 0 | 0 | 0
Cc1noc(C)c1S(=O)(=O)Nc1ccc2c(c1)C(=O)N([C@@H](C)CO)C[C@H](C)[C@@H](CN(C)Cc1ccc(C(=O)Nc3ccccc3N)cc1)OCCCC[C@@H](C)O2 | 0 | 0 | -85.3
CO[C@H]1CN(C)C(=O)c2ccc(NC(=O)c3ccc4c(c3)OCO4)cc2OC[C@@H](C)N(CC2CC2)C[C@H]1C | - | - | 0
C[C@@H]1CN([C@H](C)CO)C(=O)c2cccc(NC(=O)c3ccncc3)c2O[C@H]1CN(C)C(=O)Nc1ccc(C(F)(F)F)cc1 | 0 | 0 | 0
C[C@@H]1CCCCO[C@H](CN(C)Cc2ccncc2)[C@@H](C)CN([C@@H](C)CO)C(=O)c2cc(NC(=O)C3CCCCC3)ccc2O1 | 0 | 0 | -84.9
C[C@@H]1CN([C@@H](C)CO)C(=O)c2cc(NC(=O)Nc3ccc4c(c3)OCO4)ccc2O[C@@H](C)CCCCO[C@@H]1CN(C)Cc1ccc(C(F)(F)F)cc1 | - | 0 | 0
SMILES | C diff growth | T cruzi growth | Pf Dd2 inh
CCCC(=O)N1CC2(C1)CN(C(=O)C1CCC1)[C@H](CO)c1[nH]c3cc(OC)ccc3c12 | 0 | - | 0
N#Cc1ccc(-c2ccc3c(c2)[C@H]2[C@H](CCN2Cc2cncnc2)[C@H](CO)N3)cc1 | 0 | 0 | 0
C[C@H](CO)N1C[C@H](C)[C@@H](CN(C)C(=O)Cc2cccnc2)Oc2cc(C#CC3(O)CCCC3)ccc2S1(=O)=O | 0 | 0 | 0
COc1ccc2c3c([nH]c2c1)[C@@H](CO)N(C(=O)C1CCCCC1)CC31CCN(Cc2nccs2)CC1 | 0 | - | -87
C[C@@H]1CN([C@H](C)CO)C(=O)c2cc(NS(=O)(=O)c3cccs3)ccc2O[C@@H](C)CCCCO[C@@H]1CN(C)S(=O)(=O)c1ccc(F)cc1 | 0 | 0 | -89.5
C[C@H](CO)N1C[C@H](C)[C@H](CN(C)C(=O)c2cccc(F)c2)Oc2cc(-c3cccc(F)c3)ccc2S1(=O)=O | 0 | 0 | 0
O=C(C[C@@H]1C[C@@H]2c3cc(NC(=O)Nc4ccccc4)ccc3O[C@@H]2[C@@H](CO)O1)NCc1cccc(F)c1 | 0 | 0 | 0
C[C@@H]1CN([C@@H](C)CO)C(=O)c2cc(NC(=O)Nc3ccc(F)cc3)ccc2O[C@@H](C)CCCCO[C@@H]1CN(C)C(=O)C1CCCCC1 | 0 | 0 | -85
O=C(C[C@@H]1C[C@@H]2c3cc(NC(=O)Nc4ccccc4F)ccc3O[C@@H]2[C@@H](CO)O1)NCc1ccc(Oc2ccccc2)cc1 | 0 | 0 | 0
Cc1cccc(S(=O)(=O)N2CCCCN3[C@H](CO)[C@@H](c4ccc(C#CC5CC5)cc4)[C@H]3C2)c1 | 0 | 0 | 0
CCNC(=O)[C@@H]1[C@@H](CO)[C@@H]2Cn3c(ccc(-c4ccccc4OC)c3=O)[C@@H]2N1CC | 0 | 0 | 0
O=S(=O)(c1cccs1)N1CCCCN2[C@@H](CO)[C@@H](c3ccc(Br)cc3)[C@@H]2C1 | 0 | 0 | 0
C[C@H]1CN([C@@H](C)CO)S(=O)(=O)c2ccc(C3=CCCCC3)cc2O[C@H]1CN(C)Cc1cccnc1 | 0 | - | 0
C[C@H]1CN([C@@H](C)CO)C(=O)c2cc(C#Cc3ccccc3F)cnc2O[C@H]1CN(C)C(=O)C1CCCCC1 | 0 | - | 0
C[C@@H]1CN([C@H](C)CO)C(=O)c2cccc(NC(=O)Nc3cccc4ccccc34)c2O[C@@H]1CN(C)S(=O)(=O)c1ccccc1 | 0 | 0 | -81
CNC[C@H]1Oc2ccc(NS(C)(=O)=O)cc2CC(=O)N([C@@H](C)CO)C[C@H]1C | 0 | 0 | 0
COc1cccc(-c2ccc3c(c2)[C@@H]2[C@@H](CCN2C(=O)C2CCC2)[C@H](CO)N3)c1 | 0 | 0 | 0
COc1ccc(C#Cc2ccc([C@@H]3[C@H](CO)N4CCCCN(Cc5ccccc5F)C[C@@H]34)cc2)cc1 | -96.6 | 0 | -82.3
CCCC#Cc1ccc(CC[C@H]2O[C@H]3CC[C@H](CO)O[C@H]3C[C@@H]2n2cc(C(C)(C)O)nn2)cc1 | 0 | - | -85.0
O=C(C[C@@H]1CC[C@@H]2[C@H](COC[C@@H](O)CN2C(=O)Nc2ccc(Cl)c(Cl)c2)O1)NCc1ccc(F)cc1 | 0 | 0 | 0
C[C@H](CO)N1C[C@H](C)[C@H](CN(C)Cc2cncnc2)Oc2ncc(C#Cc3ccccn3)cc2C1=O | 0 | 0 | 0
C[C@H](CO)N1C[C@H](C)[C@H](CN(C)Cc2ccc(C(F)(F)F)cc2)Oc2ccc(NC(=O)Cc3cn(C)c4ccccc34)cc2C1=O | 0 | 0 | 0
